# From PubChem BioAssay AID372 (MTDP, 2006)
# Among all 100,000 compounds or so, about 770 (0.77%) were called active. This excerpt belongs to a sample that is enriched for actives. Values without a mark were called inactive. Rule as the data show it: active = inhibition above about 50%; inactive = the rest.
# Biological target: Gag-Pol polyprotein (Human immunodeficiency virus type 1 group M subtype B (isolate HXB2)) (UniProt P04585)
# Assay: RNase H inhibition, HIV 1 Gag Pol polyprotein, FRET biochemical assay, screening (AID 372)
# Conditions: HIV-1 RT RNase H, FRET RNA/DNA substrate fluorescence; at 10 µM; hits give high values
row,Structure (SMILES),inhibition
1,COC(=O)c1ccc(NC(=O)c2ccc3c(c2)C(=O)N(c2cccc([N+](=O)[O-])c2)C3=O)cc1,10%
2,CCOC(=O)c1ccc2c(c1)C1C=CCC1C(c1ccc(Br)cc1)N2 (stereo not given),31%
3,O=C(NCc1ccccn1)Nc1ccc(Cl)c(Cl)c1,9%
4,O=C(NC(=S)Nc1ccc(-c2nc3ccccc3o2)cc1)c1cccs1,55% (active)
5,CCN(CC)CCN1C(=O)C(=O)/C(=C(\O)c2ccc([N+](=O)[O-])cc2)C1c1ccc(OC)cc1 (stereo not given),2%
6,Cc1ccc(S(=O)(=O)Oc2cccc(/C=C3\SC(=S)NC3=O)c2)cc1,53% (active)
7,COc1ccccc1N1CCN(/N=C/C=C\c2ccco2)CC1,8%
8,COc1cc(/C=N\Nc2nnc3c(n2)[nH]c2c(C)cccc23)ccc1O,11%
9,CCOc1cc(/C=C2/SC(=S)NC2=O)cc([N+](=O)[O-])c1OCCCOc1ccc(Cl)cc1,27%
10,CCCC(=O)Nc1sc(C(=O)N(CC)CC)c(C)c1C(=O)OC,24%
11,NS(=O)(=O)c1ccc(Nc2nc(-c3ccccn3)cs2)cc1,3%
12,COc1ccc(/C(O)=C2/C(=O)C(=O)N(CCCCCC(=O)O)C2c2ccc([N+](=O)[O-])cc2)cc1 (stereo not given),6%
13,COc1ccc(OC)c(N2C(=O)C(Cl)=C(N3CCCCC3)C2=O)c1,14%
14,COc1ccc(N2C(=O)/C(=C\c3ccc([N+](=O)[O-])o3)C(=O)NC2=S)cc1,43%
15,COc1ccc(CCNC(=O)c2ccc(C#Cc3ccccc3)cc2)cc1OC,8%
16,C=CCN1C(=O)/C(=C\c2ccc(OCc3ccccc3C)c(OC)c2)SC1=S,16%
17,CCOC(=O)c1c(NC(=O)c2cc(OC)c(OC)c(OC)c2)sc(C(=O)Nc2ccc(OC)cc2OC)c1C,15%
18,CCOc1cc(/C=C(/C#N)C(=O)Nc2cc(Cl)ccc2Cl)ccc1O,51% (active)
19,O=C1C(=O)N(CN2CCOCC2)c2ccc(Br)cc21,18%
20,CCOc1ccc(NC(=O)c2c(N)sc(-c3ccccc3)c2C)cc1,23%
21,O=C(CSc1nc2ccccc2[nH]1)Nc1cc(Cl)ccc1Cl,4%
22,CCSc1nc2c(C)c(O)c(C)cc2[nH]1,0%
23,O=c1c2ccccc2c(-c2ccccc2)nn1CCc1ccccc1,53% (active)
24,Cc1oc(C(=O)O)cc1CSc1nc2ccccc2[nH]1,5%

row,Structure (SMILES),inhibition
1,CC(=O)Nc1ccc(NC(=O)c2cccc3ccccc23)cc1,32%
2,COc1ccc(OC)c(NC(=O)c2ccc(N(C)S(=O)(=O)c3ccccc3)cc2)c1,13%
3,COc1ccc(C(N)=CC(=O)C(C)(C)C)cc1,7%
4,CS/C(N)=N\N=C\c1cc([N+](=O)[O-])ccc1O,18%
5,Nc1nnc(SCC(=O)Nc2ccccc2Oc2ccccc2)s1,4%
6,Cc1ccc(/C=C2/SC(=S)N(CCC(=O)Nc3ccc(Br)cc3)C2=O)cc1,0%
7,Cc1cc([N+](=O)[O-])ccc1-c1ccc(C(=O)Nc2ccc3oc(-c4ccccc4)nc3c2)o1,15%
8,Cc1ccc(-c2nc3ccccc3[nH]2)cc1NC(=O)c1cc2ccccc2o1,8%
9,CCCOC(=O)c1ccc(NC(=O)c2ccc([N+](=O)[O-])o2)cc1,7%
10,Cc1ccc(C(=O)CSc2nc(N)c(C#N)c(-c3ccc(O)cc3)c2C#N)cc1,47%
11,Cc1c(N2C(=O)/C(=C/c3cccc([N+](=O)[O-])c3)SC2=S)c(=O)n(-c2ccccc2)n1C,13%
12,Cc1ccc(/C=C2/SC(=S)N(CCC(=O)Nc3ccc([N+](=O)[O-])cc3)C2=O)cc1,10%
13,COc1cc(CN2CCN(C3CCCC(C)C3)CC2)cc(OC)c1OC (stereo not given),7%
14,O=C1/C(=C\c2ccc(O)c(O)c2)SC(=S)N1c1cccc2ccccc12,72% (active)
15,CCOc1cc(C(=S)N2CCCCC2)ccc1O,8%
16,COc1ccc(-n2nc3ccc(NC(=O)c4ccc(I)cc4)cc3n2)cc1,51% (active)
17,CCOc1cc(/C=C2/C(=O)NN(c3ccc(I)cc3)C2=O)ccc1O,11%
18,CCN(Cc1ccccc1)C(=O)c1ccccc1C,6%
19,O=[N+]([O-])c1ccc(-c2nnc(-c3ccco3)o2)c(Cl)c1,8%
20,Cc1ccc(N2NC(=O)/C(=C/c3ccc(O)c(O)c3)C2=O)cc1,51% (active)
21,CC(NC(=O)CSCc1ccccc1Cl)c1ccccc1 (stereo not given),54% (active)
22,COc1ccccc1C1NC(=O)NC(C)=C1C(=O)OC(C)C (stereo not given),8%
23,COc1ccccc1C(=O)NC(=S)Nc1cc([N+](=O)[O-])ccc1Cl,6%
24,O=C1NC(=O)N(Cc2ccco2)C(=O)/C1=C\C=C\c1ccccc1,52% (active)

row,Structure (SMILES),inhibition
1,CC(=O)c1ccc(NS(=O)(=O)c2cccc(S(=O)(=O)c3ccc(Cl)c(Cl)c3)c2)cc1,10%
2,Cc1cn(C(=O)C(C)N2C(=O)c3ccccc3C2=O)c(C)n1 (stereo not given),53% (active)
3,Cc1sc(NS(=O)(=O)c2ccc([N+](=O)[O-])cc2)nc1-c1ccc(Br)cc1,12%
4,O=C1NC(=S)S/C1=C/c1ccc(Cl)cc1,10%
5,O=C(NC(=S)Nc1cc([N+](=O)[O-])ccc1Cl)c1cccc(Cl)c1,45%
6,CCOC(=O)c1c(NC(=S)Nc2ccccc2)sc2c1CCCCC2,28%
7,COc1ccc(Cl)cc1NC(=O)c1ccc(CN(c2ccccc2)S(C)(=O)=O)cc1,56% (active)
8,CCC1CCc2c(sc(NC(=O)c3ccc([N+](=O)[O-])cc3Cl)c2C(=O)OC)C1 (stereo not given),0%
9,COc1ccc(CC(=O)N/N=C/c2ccc(-c3cc(Cl)ccc3C)o2)cc1,74% (active)
10,O=c1nc(/C=C/c2ccc(-c3ccc(F)c(Cl)c3)o2)cc(C(F)(F)F)[nH]1,48%
11,O=C(CSc1cc(Cl)ccc1Cl)Nc1cccc(C(F)(F)F)c1,9%
12,Cc1ccc(C(=O)Nc2ccc(I)cc2)o1,0%
13,COc1ccc(-n2nc3ccc(NC(=O)c4ccc(OC)c([N+](=O)[O-])c4)cc3n2)cc1,3%
14,C=CCN1C(=O)/C(=C\c2ccc(-c3ccc([N+](=O)[O-])cc3)o2)SC1=S,4%
15,COc1ccc(CN2CCN(C(=O)c3cccs3)CC2)c(OC)c1,5%
16,COc1ccc2ccccc2c1/C=C1\SC(=Nc2cccc(Cl)c2C)NC1=O,35%
17,COC(=O)c1sccc1NS(=O)(=O)c1ccc(OC)cc1,0%
18,COc1ccc(/C=C2\SC(N)=NC2=O)cc1OC(=O)c1cccc2ccccc12,53% (active)
19,O=C(COc1ccc([N+](=O)[O-])cc1)Nc1ccc2oc(-c3ccc(Br)cc3)nc2c1,14%
20,O=C1N/C(=N\N=C\c2ccccc2O)SC1Cc1ccc(Br)cc1 (stereo not given),16%
21,CCOc1ccc(NC(=O)c2ccc(-c3ccc([N+](=O)[O-])cc3OC)o2)cc1,36%
22,COc1cccc(OCCn2cc(C=C3C(=O)NC(=O)NC3=O)c3ccccc32)c1,12%
23,CC(=O)Oc1ccc(/C=C(/NC(=O)c2ccccc2)C(=O)NCCO)cc1,7%
24,O=C(N/N=C/c1ccc2ccccc2c1)c1ccc(O)cc1,12%

row,Structure (SMILES),inhibition
1,COCCCNC(=O)COc1ccc(Cl)cc1C,10%
2,Cc1cccc(C)c1NC(=S)NC(=O)c1ccc(Br)cc1,2%
3,Cc1cccnc1NS(=O)(=O)c1cc(Cl)ccc1Cl,10%
4,N#Cc1c(-c2ccco2)c2c([nH]c1=S)CCCC2,63% (active)
5,O=C(Nc1ccc(NC(=O)c2sc3ccccc3c2Cl)cc1)c1ccccc1,53% (active)
6,CC1=CC(=O)C=C/C1=N\S(=O)(=O)c1ccc(C)cc1,32%
7,COc1ccc(S(=O)(=O)N2CCN(CCN3C(=O)c4cccc5cccc(c45)C3=O)CC2)cc1,15%
8,CCn1c(-c2ccccc2C)n[nH]c1=S,2%
9,O=C1NC(=S)S/C1=C\c1ccc(OS(=O)(=O)c2cccc([N+](=O)[O-])c2)cc1,31%
10,COc1cccc(C(=O)N2c3ccc(C)cc3-c3c(ssc3=S)C2(C)C)c1,13%
11,Cc1cccc(C(=O)Nc2cccc(C(=O)Nc3ccccc3Cl)c2)c1,13%
12,Cc1ccc(N2NC(=O)/C(=C/c3cc(I)cc(I)c3O)C2=O)cc1,0%
13,Cc1c(C(=O)O)cccc1-n1c(C)ccc1C,58% (active)
14,O=C1NC(=O)N(c2cccc(F)c2)C(=O)/C1=C/c1cccn1-c1ccc(Cl)cc1,59% (active)
15,COC(=O)c1cc(NC(=S)NC(=O)c2ccccc2)cc(C(=O)OC)c1,21%
16,Cc1ccc(/C=C2/SC(=O)N(CO)C2=O)cc1,0%
17,COc1ccc(N2C(=O)/C(=C/c3ccc(-c4ccc([N+](=O)[O-])c(C)c4)o3)SC2=S)cc1,64% (active)
18,COC(=O)c1c(N)sc(C(=O)Nc2ccc(C)cc2)c1C,0%
19,O=C(Nc1ccc([N+](=O)[O-])cc1Cl)c1cccnc1,5%
20,O=C(N/N=C/c1cccc(Br)c1)C(=O)N1CCCC1,15%
21,COc1cc(/C=C2/SC(=S)NC2=O)ccc1OC(C)C,1%
22,COc1ccc(C(=O)NC(=S)Nc2ccc(-c3nc4cc(C)ccc4o3)cc2)cc1Br,21%
23,Cc1cc2nn(-c3ccccc3)nc2cc1N,50% (active)
